Rows were chosen to be rich in hits. Some 2.4% of all compounds tested hit in one or more screens of this group.
CHT allo act – allosterically activates the human high affinity choline transporter | B-score at 10 µM | CHT-expressing cells, membrane potential dye, choline EC20; active compounds read high; LV-AA mutant CHT in HEK293 cells | Q9GZV3 | 310,000 tested, 0.49% active;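 active = initial fluorescence not abnormally high and integrated response B-score, plate-corrected, over 3 SD above library mean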
ANO1 block – blocks the mouse calcium-activated chloride channel TMEM16A; HEK293 TMEM16A/YFP iodide influx fluorescence, ionomycin; normalized B-score (activity score, 25-100; higher = stronger inhibition) at 10 µM; 310,000 tested, 1.2% active;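 active = ratio plate-corrected score three or more library SD toward inhibition, starting fluorescence score within five deviations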;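 also: score derived from kinetic fluorescence span divided by baseline fluorescence per well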
Target sequence (Q8BHY3 whole entry, looked up): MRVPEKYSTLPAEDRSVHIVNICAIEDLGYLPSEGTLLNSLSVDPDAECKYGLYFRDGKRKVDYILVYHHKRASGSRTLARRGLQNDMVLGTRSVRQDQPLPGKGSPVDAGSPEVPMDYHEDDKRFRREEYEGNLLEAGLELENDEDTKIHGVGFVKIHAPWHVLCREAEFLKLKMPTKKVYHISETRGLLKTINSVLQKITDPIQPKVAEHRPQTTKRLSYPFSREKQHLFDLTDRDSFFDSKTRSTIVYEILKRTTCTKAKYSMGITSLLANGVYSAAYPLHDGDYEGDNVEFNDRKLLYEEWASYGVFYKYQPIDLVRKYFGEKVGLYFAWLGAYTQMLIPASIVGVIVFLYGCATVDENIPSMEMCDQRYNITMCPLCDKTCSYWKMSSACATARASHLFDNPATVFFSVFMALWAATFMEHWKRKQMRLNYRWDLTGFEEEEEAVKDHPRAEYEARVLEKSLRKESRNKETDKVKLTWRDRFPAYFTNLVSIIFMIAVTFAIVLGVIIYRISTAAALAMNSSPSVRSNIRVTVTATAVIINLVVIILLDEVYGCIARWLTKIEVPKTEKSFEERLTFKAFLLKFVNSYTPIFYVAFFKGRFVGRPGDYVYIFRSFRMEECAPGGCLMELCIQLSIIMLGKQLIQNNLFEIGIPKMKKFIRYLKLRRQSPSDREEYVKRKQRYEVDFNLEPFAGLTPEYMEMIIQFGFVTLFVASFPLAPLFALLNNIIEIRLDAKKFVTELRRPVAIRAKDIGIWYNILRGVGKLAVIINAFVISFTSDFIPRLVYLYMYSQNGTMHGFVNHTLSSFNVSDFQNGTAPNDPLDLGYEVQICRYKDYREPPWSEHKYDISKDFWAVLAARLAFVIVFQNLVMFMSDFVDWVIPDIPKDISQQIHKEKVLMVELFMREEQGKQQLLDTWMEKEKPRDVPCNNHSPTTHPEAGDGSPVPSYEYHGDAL
CHT inh – inhibitors of human choline transporter CHT | 310,000 tested, 0.86% active | Q9GZV3 | CHT-expressing cells, membrane potential dye, choline response; active compounds read low | B-score at 10 µM;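 active = B-score over 3 SD under the library average, and starting fluorescence ratio not unusually high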;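 also: choline stimulus applied at its EC90 after an EC20 pre-addition; B-score computed on integrated fluorescence ratio after choline addition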
ANO1 activ – activates or potentiates the mouse TMEM16A chloride channel | HEK293 TMEM16A/YFP-H148Q/I152L, iodide quench fluorescence; active compounds read low | B-score at 10 µM | 340,000 tested, 0.3% active | Q8BHY3;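 active = fluorescence-ratio B-score plate-corrected deviation score at least 3 library SD below zero, with starting fluorescence score within 5 deviations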;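 also: channel opened by trigger with iodide after compound preincubation; score built on the fluorescence ratio of max minus min over baseline; more negative score means more quench and so TMEM16A activation or potentiation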
TMEM16A reconf – reconfirmed blocker of mouse TMEM16A calcium-activated chloride channel; shares compounds with ANO1 block; HEK293 TMEM16A/YFP-H148Q, iodide quench fluorescence; ionomycin added to raise cell calcium; inhibition, % at 10 µM; 2,300 tested, 39% active;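 active = mean duplicate percent inhibition, scaled so buffer wells are 0 and the reference blocker 100, over three buffer SD above buffer mean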
TMEM16A Ca cntr – counter-screen for TMEM16A inhibitors: effect on calcium mobilization | shares compounds with ANO1 block | TMEM16A/YFP HEK293, Fluo4 calcium mobilization | calcium response (% of ionomycin), % at 10 µM | 2,300 tested, 2% active;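 active = duplicate-averaged calcium signal over 20% of the ionomycin maximum, relative to buffer baseline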;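 also: each well's signal is peak minus trough fluorescence divided by its pre-addition baseline; 0% = buffer wells and 100% = ionomycin wells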
Parental YFP cnt – parental YFP-HEK293 iodide quench counter-screen activity | shares compounds with ANO1 block | ionomycin | YFP ratio F(max-min)/F0 at 10 µM | 2,300 tested, under 10 active | AID 652233;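 active = yellow fluorescent protein signal ratio exceeding the buffer control mean by over 5 SD of those controls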;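 also: ratio is mean of duplicate wells from kinetic YFP trace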
ClC-1 rat inh – selectivity of TMEM16A inhibitors: inhibition of rat ClC-1 chloride channel | shares compounds with ANO1 block | ratio percent, % at 10 µM | CHO ClC-1-YFP, iodide influx fluorescence quench; iodide control reads 0, buffer control 100 | AID 652236 | 2,300 tested, under 10 active;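 active = duplicate-mean ratio percent above the mean of iodide-only control wells, which defines zero, plus 5 of their SD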;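 also: higher percent means stronger block of ClC-1 iodide influx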
* = called active by the depositor; i = inactive; nt = no result shown.

SMILES | CHT allo act | ANO1 block | CHT inh | ANO1 activ | TMEM16A reconf | TMEM16A Ca cntr | Parental YFP cnt | ClC-1 rat inh
CCc1nc2sc3ccccc3c(=O)c2c(=O)n1CCOC | i | 25* | i | i | i | i | -1.1 | -12
CS(=O)(=O)Nc1cccc(-c2cnc3ccccc3n2)c1 | i | i | i | i | nt | nt | nt | nt
Fc1cccc(CCN2CCNC[C@@H]2c2ccccc2)c1 | nt | nt | nt | i | nt | nt | nt | nt
CN(C)Cc1cc(O)c(CN(C)C)cc1O | i | i | i | i | i | i | -0.86 | -6
COc1cc(OC)c(C(=O)Nc2ncn[nH]2)cc1OC | i | 100* | i | i | i | i | -1.3 | -3
Cc1nn(C(C)C(=O)NC2CCC(C)CC2)c(=O)c2nn(-c3ccccc3)c(C)c12 (stereo unspecified) | i | i | i | i | nt | nt | nt | nt
CC1Cc2ccccc2N1C(=S)Nc1ccc(S(N)(=O)=O)cc1 (stereo unspecified) | i | 100* | i | i | i | i | -0.86 | -21
CCCCOc1ccc(C(=O)N2CC(C)OC(C)C2)cc1 (stereo unspecified) | i | i | i | i | i | i | -1 | -5
O=C(C1=C[C@H](c2csc3ccccc23)C[C@H](OCc2ccc(CO)cc2)O1)N1CCCCCCC1 | i | i | i | nt | nt | nt | nt | nt
COc1ccc(N2CC(C(=O)Nc3nnc(SCC(=O)N4CCOCC4)s3)CC2=O)cc1 (stereo unspecified) | i | i | i | i | nt | nt | nt | nt
COc1ccc(NC(=O)CCOc2ccccc2C)cc1S(=O)(=O)N1CCCCC1 | i | 25* | i | i | i | i | -0.95 | -6
COc1cc(C2c3cc4c(cc3C(OC3OC5COC(c6cccs6)OC5C(O)C3O)C3COC(=O)C23)OCO4)cc(OC)c1O (stereo unspecified) | i | 25* | i | i | i | i | -1.2 | -10
COc1c(C(=O)Nc2ccc(Cc3ccncc3)cc2)ccc2ccccc12 | i | 100* | i | i | i | i | -1.1 | -8
CO/N=C/C(C#N)c1ncc(C(F)(F)F)cc1Cl (stereo unspecified) | i | 25* | i | i | 16%* | i | -0.84 | -8
Cc1ccc(-n2nc(C)c(C(=O)N3CCN(C(=O)c4ccco4)CC3)c2-n2cccc2)cc1 | i | i | i | i | nt | nt | nt | nt
O=C(N/C(=C/c1cccc([N+](=O)[O-])c1)C(=O)N1CCCCCC1)c1ccco1 | i | i | i | i | nt | nt | nt | nt
O=C(NC(Cc1ccccc1)C(=O)NCc1ccccn1)c1ccco1 (stereo unspecified) | i | 25* | i | i | i | i | -1 | -2
O=C(COC(=O)c1ccc(S(=O)(=O)N2CCCCCC2)cc1)NCc1ccc(Cl)cc1 | nt | nt | nt | i | nt | nt | nt | nt
N#C/C(=C\c1ccc[nH]1)Sc1nc2ccccc2s1 | i | i | i | i | nt | nt | nt | nt
Cc1cc(/C=N/n2cnnc2)c(C)n1-c1ccc(OCc2ccc(Cl)cc2)cc1 | i | 100* | i | i | 24%* | i | -1.1 | -19
CCN(CC)S(=O)(=O)c1ccc(C(=O)Nc2ccc(Cc3ccncc3)cc2)cc1 | i | 100* | i | i | 28%* | i | -1.1 | -21
O=C(c1ccc(F)cc1)N1CCC(c2ccccc2)C1 (stereo unspecified) | i | i | i | i | i | i | -0.82 | -17
O=S(=O)(Nc1nc2ccccc2nc1N1CCN(c2ccccc2F)CC1)c1ccc(Cl)cc1 | i | 100* | i | i | 38%* | i | -0.99 | -10
CCOC(=O)c1cc2ccccc2n1CCN(CC)CC | i | 25* | i | i | i | i | -1.2 | -7
Cc1ccc(C)c(OCCC(=O)OCC(=O)Nc2ccc(C)c(S(=O)(=O)N3CCCCC3)c2)c1 | i | 25* | i | i | i | i | -1.1 | -14
SMILES | CHT allo act | ANO1 block | CHT inh | ANO1 activ | TMEM16A reconf | TMEM16A Ca cntr | Parental YFP cnt | ClC-1 rat inh
Cc1ccc(NS(=O)(=O)c2ccc(OCC(=O)Nc3cccc([N+](=O)[O-])c3)c(C)c2)cc1 | i | 25* | i | i | i | i | -0.93 | -8
Nc1ncnc2c1ncn2[C@@H]1O[C@H](CO)C[C@H]1O | i | 100* | i | i | i | i | -0.91 | -4
O=S(=O)(NCc1c(Cl)cccc1Oc1ccccc1)c1ccccc1 | i | i | i | i | nt | nt | nt | nt
O=C(OCc1ccc(Cl)cc1)c1ccccc1C(=O)c1ccccc1 | i | 100* | i | i | i | i | -1.3 | -4
CCOc1ccccc1OCC(=O)OC(C)C(=O)Nc1ncc(Cl)cc1Cl (stereo unspecified) | nt | nt | nt | i | nt | nt | nt | nt
CCOC(=O)c1ccc(-n2[nH]c(-c3ccccc3)cc2=O)cc1 | i | 100* | i | i | i | i | -0.89 | -4
CCCC(=O)Nc1c(-c2ccccc2Cl)c(=O)c2ccccc2n1C | i | i | i | i | nt | nt | nt | nt
Cc1cc(=O)oc2cc(OCC(O)CN3CCc4ccccc4C3)ccc12 (stereo unspecified) | i | 25* | i | i | i | i | -1.3 | -8
CC1(C)NC(C)(C)C(O)(C(N)=O)C1=O (stereo unspecified) | i | i | i | i | nt | nt | nt | nt
COc1cccc(NC(=O)CCN2CCOCC2)c1 | i | i | i | i | nt | nt | nt | nt
Cc1ccc(NC(=O)C(c2ccccc2)C2CCCC2)cc1 (stereo unspecified) | nt | nt | nt | i | nt | nt | nt | nt
Cc1ccc(C(=O)OCC(=O)NNC(=O)COc2ccc(Cl)cc2)c(O)c1 | i | i | i | i | nt | nt | nt | nt
O=C(CN1CC[n+]2c(-c3cccs3)csc21)c1ccc(-c2ccccc2)cc1 | i | i | i | i | nt | nt | nt | nt
O=C(CSc1nc2ccccc2c(=O)n1CC1CCCO1)NCC1CCCO1 (stereo unspecified) | i | 100* | i | i | i | i | -1.2 | -8
COc1cccc(OC)c1C(=O)Nc1cc(Cl)ccc1N1CCOCC1 | i | i | i | i | i | i | -1 | -9
O=C(Nc1ccc(S(=O)(=O)N2CCOCC2)cc1)c1ccc(CN2CCc3ccccc3C2)cc1 | i | 100* | i | nt | 50%* | i | -1.1 | -28
CCN(CC)S(=O)(=O)c1ccc(Oc2ccc(S(=O)(=O)N(CC)CC)cc2)cc1 | i | 100* | i | i | i | i | -1.1 | -22
O=C(c1ccc(Oc2ccc([N+](=O)[O-])cc2Cl)cc1)N1CCCC1 | i | i | i | i | nt | nt | nt | nt
COc1ccccc1CNS(=O)(=O)c1ccc(-c2cnc(C3CC3)o2)cc1 | i | i | i | i | nt | nt | nt | nt
O=C(c1cncs1)N1CCCC(CNS(=O)(=O)c2cccs2)C1 (stereo unspecified) | i | i | i | i | nt | nt | nt | nt
CC(=O)N/C(=C\c1ccccc1)C(=O)OCc1cc(C)ccc1C | i | i | i | i | nt | nt | nt | nt

Source: PubChem
